# In all, about 310,000 compounds went through this assay and about 14,000 (4.5%) showed an effect of 50% or more. The effect is printed as a negative number. The full list was thinned out, with strong results kept by preference.
# Biological target: human ether-à-go-go-related gene (hERG) potassium channel (human, UniProt Q12809)
# Assay: primary screen, population patch clamp on CHO cells stably expressing hERG; higher = less effect of the substance
# 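Also: peak tail current of the secondary pulse compared with the same well before compound.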
# Sequence of human ether-à-go-go-related gene (hERG) potassium channel (Q12809 whole entry, looked up): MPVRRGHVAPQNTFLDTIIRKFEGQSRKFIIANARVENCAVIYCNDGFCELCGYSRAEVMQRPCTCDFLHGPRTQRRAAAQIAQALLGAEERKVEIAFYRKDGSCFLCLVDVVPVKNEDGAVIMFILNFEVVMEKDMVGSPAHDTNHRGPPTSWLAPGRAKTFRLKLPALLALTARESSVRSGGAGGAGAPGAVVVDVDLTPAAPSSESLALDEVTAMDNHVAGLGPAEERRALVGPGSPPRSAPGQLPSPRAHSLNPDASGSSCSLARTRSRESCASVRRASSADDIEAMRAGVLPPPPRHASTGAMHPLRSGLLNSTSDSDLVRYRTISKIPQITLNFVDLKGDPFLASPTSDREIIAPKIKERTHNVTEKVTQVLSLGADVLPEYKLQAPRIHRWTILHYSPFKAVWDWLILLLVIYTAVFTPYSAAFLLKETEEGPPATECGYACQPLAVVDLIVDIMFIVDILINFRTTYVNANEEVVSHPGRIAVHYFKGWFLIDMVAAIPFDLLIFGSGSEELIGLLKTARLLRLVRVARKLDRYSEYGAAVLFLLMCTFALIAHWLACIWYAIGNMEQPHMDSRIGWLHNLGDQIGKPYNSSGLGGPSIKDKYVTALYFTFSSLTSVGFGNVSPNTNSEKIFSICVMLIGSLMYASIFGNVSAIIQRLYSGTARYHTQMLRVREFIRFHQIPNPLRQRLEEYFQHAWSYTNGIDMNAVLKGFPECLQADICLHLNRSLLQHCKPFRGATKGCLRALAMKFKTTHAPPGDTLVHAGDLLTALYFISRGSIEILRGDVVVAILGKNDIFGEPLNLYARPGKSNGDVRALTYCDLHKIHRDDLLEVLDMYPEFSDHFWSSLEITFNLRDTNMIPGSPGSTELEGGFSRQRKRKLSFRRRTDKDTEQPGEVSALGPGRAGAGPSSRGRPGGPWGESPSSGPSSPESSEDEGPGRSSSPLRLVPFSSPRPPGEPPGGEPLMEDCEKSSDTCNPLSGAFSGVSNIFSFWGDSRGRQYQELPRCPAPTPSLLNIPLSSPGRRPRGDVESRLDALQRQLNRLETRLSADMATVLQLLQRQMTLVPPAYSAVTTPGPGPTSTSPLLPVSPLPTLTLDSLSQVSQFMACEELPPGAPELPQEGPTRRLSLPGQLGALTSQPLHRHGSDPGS
row,Compound,"hERG current change (%, negative = inhibition) at 10uM [%]"
1,Cc1ccc(S(=O)(=O)N2CCN(C(=O)Cc3ccccc3)CC2)cc1,-26.1
2,CCC(c1nnnn1Cc1ccccc1)N1CCN(c2ccccc2)CC1 (stereo not drawn),-8.7
3,CCOc1cc2c(Cl)ncnc2c(OCC)c1OCC,23.3
4,CN(Cc1c(F)cccc1Cl)C(=O)c1cccc(S(=O)(=O)NCc2ccccc2)c1,-28
5,Cc1ccc(-c2cc(C(F)(F)F)n3nc(C(=O)N4CCN5CCCC5C4)cc3n2)cc1 (stereo not drawn),-48.3
6,COC(=O)c1cc(C(=O)OC)n(Cc2ccc(F)cc2)n1,-12.9
7,Cn1cc(CN2CCC(C(O)c3cccs3)CC2)c(-c2ccccc2F)n1 (stereo not drawn),-21.5
8,COc1ccccc1NC(=O)c1ccc2nc(C)c(C)nc2c1,-16.1
9,Cc1ccc2c(c1)C1CN(C)CCC1N2C(=O)/C=C/c1ccc2c(c1)OCO2 (stereo not drawn),-62.6
10,COC(=O)c1ccc(CSc2nnc(CS(=O)Cc3ccc(Br)cc3)n2-c2ccccc2)cc1 (stereo not drawn),-12
11,N#CC(C#N)=NNc1ccc([N+](=O)[O-])cc1,-2.55
12,COc1ccc(-c2nn(C)c(=O)c3ccccc23)cc1CNC(=O)NC1CCCCC1,-26.5
13,CC(Sc1nnc(C2CC2)n1C1CC1)C(=O)Nc1cccc(S(=O)(=O)N2CCOCC2)c1 (stereo not drawn),-11.8
14,COc1ccccc1N(CC(=O)NCCSCc1ccco1)S(=O)(=O)c1ccccc1,-26.6
15,CCN(CC)S(=O)(=O)c1ccc2c(c1)nc(SCC(=O)NC1CC1)n2-c1ccccc1OC,-56.2
16,COC(=O)c1ccc(N2C(=O)CC(N3CCN(c4ccccc4)CC3)C2=O)cc1 (stereo not drawn),11.1
17,O=C(/C=C/c1cccc(F)c1)NC1CCN(Cc2ccccc2)CC1,-70.6
18,Cc1ccc([N+](=O)[O-])cc1N(CC(=O)N1CCCCC1)S(C)(=O)=O,12.2
19,O=C(c1ccc(Cl)c(S(=O)(=O)NCc2ccccc2)c1)N1CCN(c2ccccn2)CC1,-50.3
20,Cc1ccccc1Cn1c(=N)n(CC(O)c2ccco2)c2ccccc21.Cl (stereo not drawn),-59.8
21,CCc1ccccc1NC(=O)CNC(=O)c1cc(C2CC2)nn1-c1ccccc1,-28.8
22,Clc1ccc(OCCn2c(-c3ccco3)nc3ccccc32)cc1,-26.7

row,Compound,"hERG current change (%, negative = inhibition) at 10uM [%]"
1,O=C(NC(Cc1c[nH]c2ccccc12)C(=O)OCC(=O)c1cccc2ccccc12)c1cccs1 (stereo not drawn),0.359
2,O=C(NCC(c1ccco1)N1CCc2ccccc2C1)c1ccc(Cl)cc1 (stereo not drawn),-47.8
3,COc1ccc(C(=O)N/C(=C\c2cccc3ccccc23)C(=O)N2CCN(C)CC2)cc1,-65.6
4,Cc1noc(C(=O)Nc2ccc(F)c(Cl)c2)c1Cl,8.86
5,COc1ccc(CN2CCN(CCc3ccccc3)C(CCO)C2)c(Cl)c1OC (stereo not drawn),-60.1
6,COc1cccc(C(=O)C2CCCN(Cc3cccc4c3OCO4)C2)c1 (stereo not drawn),-49.4
7,Cc1noc(C)c1C(=O)Nc1ccc(-c2nnc3n2CCCCC3)cc1,5.46
8,CCOc1ccc(N2CC(C(=O)NCCCc3ccccc3)CC2=O)cc1 (stereo not drawn),-51.2
9,Cc1nn(Cc2c(Cl)cccc2Cl)c(Cl)c1C(=O)O,14.4
10,CCCCCn1c(C(C)NC(=O)CCC)nc2ccccc21 (stereo not drawn),-48.4
11,CCN(CC)S(=O)(=O)c1ccc(Cl)c(C(=O)Nc2cc(C)nn2-c2ccccc2)c1,-26.3
12,Cc1ccc(NC(=O)c2c3c(nc4ccccc24)CCC3)cc1,2.86
13,CCN(CC)CCNc1ncnc2c1sc1nc(N3CCCC3)c3c(c12)CC(C)(C)OC3,-65.5
14,O=C(C1CCN(Cc2ccc(F)cc2)CC1)N(CCO)Cc1ccccc1,-10.6
15,COc1cccc(CNC(=O)CCC2CCCN(C(=O)c3ccc(C)nc3)C2)c1 (stereo not drawn),9.47
16,COCCn1c(COc2ccc(C)cc2)nc2ccccc21,-11.9
17,Cc1ccc2c(c1)N(C(=O)CCC(=O)NCCCN1CCN(C)CC1)CC(C)O2 (stereo not drawn),9.95
18,Cc1nn(Cc2ccccc2)c(C)c1NC(=O)c1ccc([N+](=O)[O-])cc1[N+](=O)[O-],-57
19,CN1CCN(C(=O)c2cc3c(s2)-c2ccccc2S(=O)(=O)C3)CC1,4.14
20,Cc1cc(C)nc(SCCCNCc2ccc(Br)cc2)n1.Cl,-36.1
21,COc1cc(-c2nnc(-c3ccncc3)o2)ccc1OCc1ccccc1,4.05
22,Cl.Oc1ccc(C2=CCNCC2)cc1O,10.1

row,Compound,"hERG current change (%, negative = inhibition) at 10uM [%]"
1,CC(=O)c1ccc(NS(=O)(=O)c2ccc3c(c2)CCC(=O)N3)cc1,8.49
2,COc1ccc(NC(=O)C2CCCN(S(=O)(=O)c3ccc4c(c3)CCCN4C(C)=O)C2)cc1 (stereo not drawn),9.31
3,COC(=O)C1=C(C)N(Cc2cccnc2)C(=O)C1,-0.706
4,O=C(COc1ccccc1Cl)N1CCCC(N2CCN(c3ccc(F)cc3)CC2)C1 (stereo not drawn),-65.8
5,CCn1cc(CNCc2cn(-c3ccccc3C)nc2-c2ccc(OC)c(F)c2)cn1,-22
6,CC(C)Cc1n[nH]c(=O)[nH]1,-6.31
7,COc1ccc(SC[C@H](Cc2ccccc2)N2CC[C@@H](C(C)(C)C)CCC2=O)cc1,9.92
8,CCCCn1c(O)c(N=NC(=O)c2ccncc2)c2cc(Br)ccc21,-68.1
9,C/C(=N\NS(=O)(=O)c1cccc([N+](=O)[O-])c1)c1cc2ccccc2o1,-2.61
10,O=C(C1CCCO1)N1CCc2ccccc21 (stereo not drawn),17.1
11,N#CC1=C(N)OC2=C(C(=O)CCC2)[C@]12C(=O)N(CC(N)=O)c1ccccc12,4.73
12,CCCN1CCN(C(=S)Nc2ccc3nc(N4CCN(CC)CC4)cc(C)c3c2)CC1,2.61
13,CS(=O)(=O)NCCNc1ccc(C(F)(F)F)cc1[N+](=O)[O-],-6.08
14,Cc1ccc(C(=O)CCNc2cccc(Br)c2)o1,4.71
15,Cc1ccc(NC(=O)C(=O)NCc2ccc(/C=N/NC(=O)c3c(C)nc4ccccn34)o2)cc1,1.37
16,OCC1(Cc2ccc(F)cc2)CCCN(CCCC(F)(F)F)C1 (stereo not drawn),-22.3
17,O=C(Nc1ccccc1N1CCCC1)c1ccccc1Cl,6.75
18,OCCn1ccc(-c2ccccc2OCc2ccc(F)cc2)n1,4.9
19,CCOC(=O)C1=NN(c2ccccc2)C(c2ccccc2)CC1=O (stereo not drawn),5.31
20,O=C(NCCN1C(=O)S/C(=C\c2cccnc2)C1=O)c1cccc(OC(F)F)c1,-48.7
21,COc1cccc(CN(C)C(=O)c2cccc(OCc3ccccc3)c2)c1,13.1
22,CCCN1CCN(c2ccc(S(N)(=O)=O)cc2[N+](=O)[O-])CC1,-31.4

row,Compound,"hERG current change (%, negative = inhibition) at 10uM [%]"
1,CC(C)(C)C(=O)O/N=C(\N)c1ccc([N+](=O)[O-])s1,20.7
2,Cc1ccsc1C(=O)C1CCCN(Cc2cccn2-c2ccccn2)C1 (stereo not drawn),-75.8
3,CCCC(=O)OCCn1c(Br)nc2c1c(=O)[nH]c(=O)n2C,16.9
4,Brc1ccc(CN2CCCCCC2)cc1,-30.3
5,COc1ccc(CN2CCN(CC=C(C)C)C(CCO)C2)cc1Cn1cccn1 (stereo not drawn),-31.2
6,COc1ccc(NC(=O)C(=O)NCCN2CCN(C(=O)C(c3ccccc3)c3ccccc3)CC2)cc1,-20.8
7,CCOc1ccc(NC(=O)CN(C)S(=O)(=O)c2ccc(-c3ccc(=O)[nH]n3)s2)cc1,2.54
8,Cc1cc(C)cc(N=c2c([N+](=O)[O-])nn(-c3cccc(Cl)c3)n2O)c1,-6.03
9,O=C(CCSc1ccc(Cl)cc1)N1CCN(c2ncccn2)CC1,-60.6
10,CCOc1ccc(CN2CCNC(=O)C2CC(=O)NCc2cc(C)n(C)n2)cc1 (stereo not drawn),-1.95
11,Cc1ccc(NC(=O)CSc2ccc3nnc(-c4cccnc4)n3n2)cc1,-53.1
12,CC1(CC(=O)N/N=C/c2cc3c(cc2Br)OCO3)OCCO1,15.5
13,COc1cccc(N2CCN(Cc3nc(N)nc(Nc4ccccc4OC)n3)CC2)c1,-25.6
14,OC(COc1ccccc1)CN1CCCCCC1 (stereo not drawn),-4.43
15,CN(CC(=O)Nc1ccc2c(c1)OCO2)S(=O)(=O)c1cccs1,-26.9
16,Cc1ccc(Nc2nc(=O)c3cccnc3s2)c(Br)c1,3.27
17,CCCn1c(N)c(N(CCOC)C(=O)c2ccc([N+](=O)[O-])c(C)c2)c(=O)[nH]c1=O,35.8
18,CCOc1ccc(OCCC(=O)OCC(=O)NCc2ccc(Cl)cc2)cc1,8.85
19,O=C(CSc1nnc(-c2cccs2)n1-c1ccccc1)Nc1ccccc1,-44.3
20,Cc1ccc(C(=O)Nc2cccc(C(F)(F)F)c2)cc1Nc1cncnc1.O=C(O)C(F)(F)F,-74.3
21,Cc1ccc(CCNC(=O)C2CCCN(C(=O)N(C)C)C2)cc1 (stereo not drawn),8.01

# Source: article PMC4336329 (PLoS ONE, 2015)
